Results on 37 compounds are retold here after PubChem BioAssay (EPA / NIEHS).

Activity calls are given as the source filed them. Rule for the calls: active = hit-call score of the fitted dose curve at least 0.9, where 1 is the maximum; inactive = score below 0.9.

This assay is described as follows: CCTE_Harrill_HTTr_Viability_MCF7: CCTE's 6-hour Cell Viability Assessment for the High-Throughput Transcriptomics (HTTr) Platform, in MCF-7 cells cultured in DMEM + 10% fetal bovine serum, Harrill Lab (AID 2284010). The procedure, abridged: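 Read-out is propidium iodide gain of signal by high-content imaging, reflecting membrane integrity loss. Measurements are taken 6 h after dosing, eight concentrations per chemical, with DMSO serving as baseline for bidirectional curve fitting.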
For `Cc1cc(SCc2sc(-c3ccc(C(F)(F)F)c(F)c3)nc2C)ccc1OCC(=O)O`, the outcome was inactive.
The same measure, in the same setting: next, `C1CCC(C2CCCCC2)CC1`: “inactive”.
The same measure, in the same setting: next, `O=C(NC(=O)c1c(F)cccc1F)Nc1ccc(Cl)cc1`: “inactive”.
The same measure, in the same setting: the value for `CN(C1CCCCC1)C1CCCCC1` was “inactive”; that for `Nc1ncn[nH]1` was “inactive”; that for `Nc1ccc(N)cc1` was “inactive”.
Take `C[C@H]1C(=O)O[C@@H]2CCN3CC=C(COC(=O)[C@](C)(O)[C@]1(C)O)[C@H]23`: the outcome was inactive.
Still for that read-out and setting: the value for `CC(C=O)Cc1ccc2c(c1)OCO2` (configuration not stated) was “inactive”.
Still for that read-out and setting: the value for `CC(C)(C)c1ccc(CCOc2ncnc3ccccc23)cc1` was “inactive”.
As to `CC(O)(CS(=O)(=O)c1ccc(F)cc1)C(=O)Nc1ccc(C#N)c(C(F)(F)F)c1` (configuration not stated), the outcome was inactive.
Regarding `O=C(O)COc1ccc(Cl)cc1`, the result was inactive.
As to `CCOP(=O)(OCC)OC(=CCl)c1ccc(Cl)cc1Cl`, the result was inactive.
In the case of `O=c1[nH]c2ccccc2n1C1CCN(CCCC(c2ccc(F)cc2)c2ccc(F)cc2)CC1`, the AC50 is 77.9 µM (active).
For `CCOC(=O)c1ccccc1S(=O)(=O)NC(=O)Nc1nc(Cl)cc(OC)n1`, the outcome was inactive.
On the same count and under the same terms, the value for `Clc1cccc(Cl)c1` was “inactive”; that for `CCOCn1c(-c2ccc(Cl)cc2)c(C#N)c(Br)c1C(F)(F)F` was “inactive”; that for `O=NN1CCOCC1` was “inactive”.
Consider `C=CCc1ccccc1O`, for which the outcome was inactive.
`OC[C@@H](O)[C@H]1O[C@@H]2O[C@H](C(Cl)(Cl)Cl)O[C@@H]2[C@H]1O`: the outcome was inactive.
In the case of `COC(=O)c1cc(Oc2ccc(Cl)cc2Cl)ccc1[N+](=O)[O-]`, the result was inactive.
On the same count and under the same terms, the value for `C#C[C@]1(O)CC[C@H]2[C@@H]3CCC4=CC(=O)CC[C@]4(C)[C@H]3CC[C@@]21C` was “inactive”.
Turning to `C[CH2][Hg][S]c1ccccc1C(=O)O`, the AC50 was 49.1 µM (active).
Take `O=[N+]([O-])c1cccc2ccccc12`: the result was inactive.
On the same count and under the same terms, next, `CCN(N=O)C(N)=O`: “inactive”; `C[C@@H]1O[C@@H](O[C@H]2C[C@@H](O)[C@]3(CO)[C@H]4[C@H](O)C[C@]5(C)[C@@H](C6=CC(=O)OC6)CC[C@]5(O)[C@@H]4CC[C@]3(O)C2)[C@H](O)[C@H](O)[C@H]1O`: “inactive”; `Cc1cc(C(C)(C)c2ccc(O)c(C)c2)ccc1O`: “inactive”.
Same read-out and setting: next, `CCCSP(=S)(OCC)Oc1ccc(Cl)cc1Cl` (configuration not stated): “inactive”; `CCOC(=O)CCN(SN(C)C(=O)Oc1cccc2c1OC(C)(C)C2)C(C)C`: “inactive”.
Consider `COc1nn(C(=O)NS(=O)(=O)c2ccccc2OC(F)(F)F)c(=O)n1C`, for which the result was inactive.
As for `CN(N=O)C(N)=O`, the result was inactive.
Regarding `O=C1C=CC(=O)c2ccccc21`, the AC50 was 69.1 µM (active).
Regarding `CCOP(=S)(OCC)Oc1ccc(Cl)cc1Cl`, the outcome was inactive.
In the case of `Cc1cc(Cl)ccc1N`, the outcome was inactive.
For the compound `OCC(c1ccc(Cl)cc1)c1ccc(Cl)cc1`, the outcome was inactive.
For `O=C1C[C@@H]2OCC=C3CN4CC[C@]56c7ccccc7N1[C@H]5[C@H]2[C@H]3C[C@H]46`, the result was inactive.
The same measure, in the same setting: the value for `CC(C)O.CC(C)O.OCCN(CCO)CCO.OCCN(CCO)CCO.[Ti]` was “inactive”.
For the compound `N#CCCC(Br)(C#N)CBr` (configuration not stated), the outcome was inactive.

As usually defined, the AC50 is the concentration giving half of the maximal activity seen.
